Compound activity deposited in PubChem by Broad Institute.
Not all results are given here.
aSyn UTR act = Activators via SNCA 5'UTR binding, MLPCN; alpha-synuclein 5'UTR reporter, activators screen; actives 7.1% (n = 300,000); activity score, % (tested at 7.5 µM), hits read low; AID 1814; in the data active = activity score below about -60%
An asterisk follows results filed as active.

SMILES	aSyn UTR act
CCNc1nnc(-c2ccc(C)cc2)o1	-80*
N#Cc1ccc(C(=O)Nc2nc3ccccc3[nH]2)cc1	-88*
Oc1c(Br)cc(C2N=C(c3ccccc3)NO2)cc1Br (stereo unspecified)	-65*
O=C(Nc1ccc2c(c1)OCO2)c1ccc(CN2CCOCC2)cc1	-104*
N#C/C(=C/c1ccc([N+](=O)[O-])cc1)C(=O)Nc1ccccc1O	-134*
Cc1cccc(COc2ccc(/C=N/NC(=O)c3nnn(-c4nonc4N)c3CN3CCCCC3)cc2)c1	-101*
O=C(CNC(=O)c1ccc2c(c1)OCO2)Nc1ncccc1O	-77*
Cc1cc(C(=O)Nc2ccc3c(c2)OCO3)cs1	-233*
CN(c1ccc(OCC(=O)Nc2nc(-c3ccccc3)cs2)cc1)S(=O)(=O)c1ccc(F)cc1	-88*
O=C(O)c1cccc2c1-c1ccccc1/C2=N\Nc1ccccc1	-83*
CCOC(=O)C1CCCN(C(=O)c2cc(COc3ccc(C)nc3)on2)C1 (stereo unspecified)	-86*
CCN(CC)CCNC(=O)c1cc2c(=O)n(C)c3ccccc3c2s1	-70*
S=C(NCCC1=CCCCC1)Nc1ccc(Cl)cc1	-110*
Cc1cc(CNC(=O)Nc2ccc3c(c2)OCO3)nn1C	-80*
Nc1nc(N)c2cc(Sc3ccc4ccccc4c3)ccc2n1	96
Cc1cc(N2CCOCC2)nc2ccc(NC(=O)CCC(=O)N3CCN(c4ccc(F)cc4)CC3)cc12	-72*
COc1cc(C(=O)N/N=C/C2CC=CCC2)cc(OC)c1OC (stereo unspecified)	108
O=[N+]([O-])c1cccc(N/N=C/c2cccc(O)c2O)c1	-110*
CCOc1cc(-c2ccccc2)nc(N)n1	-112*
CCOC(=O)c1cnn(-c2ccc(C(C)C)cc2)c1NC(=O)C1CCC1	-81*
Cc1nnc(NC(=O)c2ccc3ccccc3n2)s1	-152*
COc1ccc(OCc2cc(C(=O)N3CCCC(CO)C3)no2)c2ccccc12 (stereo unspecified)	-102*
O=C(COc1ccccc1)Nc1ccc(Cl)cc1Cl	-154*
COC(=O)c1ccc(Nc2cc(C)nc3ccccc23)cc1	65
O=C(N/N=C/c1cccc(F)c1)NC1CCCCC1	-76*
SMILES	aSyn UTR act
CSCC(=O)N1CCC(n2nccc2NC(=O)c2ccc3c(c2)OCO3)CC1	-110*
Cc1ccc(C(=O)Nc2nc3ccccc3[nH]2)cc1	68
Cc1nn(Cc2c(Cl)cccc2Cl)c(C)c1NC(=O)c1cn(-c2ccccc2)nc1-c1ccccc1	122
c1ccc(CNc2c3ccccc3nc3ccccc23)cc1	-332*
Cc1nc2ccc(NC(=O)Cc3cccs3)cc2s1	-148*
O=C(Cc1c[nH]c2ccccc12)N1CCc2ccccc21	-63*
CC(C)N1CCc2c(sc(NC(=O)c3ccc4ccccc4c3)c2C(N)=O)C1	-97*
Cc1ccc(C(=O)NNC(=O)CCCN2C(=O)/C(=C/c3ccccc3Cl)SC2=S)cc1	69
CCSc1nn2c(=O)c3ccccc3nc2s1	-120*
O=C(/C=C/c1ccccc1O)c1ccc(Cl)cc1	-189*
COc1cccc(C(=O)Nc2ccc(Cl)c(C(F)(F)F)c2)c1	-108*
CCC(CC)c1nnc(NC(=O)C2COc3ccccc3O2)s1 (stereo unspecified)	-72*
COc1ccc(/C(C#N)=C/c2cccnc2)cc1	-71*
CSc1ccccc1NC(=O)c1ccc(CN2CCOCC2)cc1	-97*
Cn1c(SCC(=O)c2ccccc2)nnc1-c1cccs1	-102*
Cc1cc(NC(=O)COc2cccc(Oc3ccccc3)c2)no1	-122*
CCC(=O)Oc1ccc(C(=O)Nc2ccc3c(c2)OCO3)cc1	-72*
Cc1cc(NC(=O)c2nn(C)c(C)c2Br)no1	-87*
Cc1csc(NC(=O)c2ccc(Br)s2)n1	-102*
Brc1ccc(-c2nc(-c3ccncc3)no2)cc1	-184*
CC(=O)c1sc(Nc2cccc(C)c2)nc1C	-165*
Cc1ccc(-n2c(C)csc2=N)cc1	-175*
CC(C)(CO)NC(=O)c1ccc2c(c1)C(=O)c1ccccc1-2	-96*
Cc1ccc(C(=O)Nc2nc(-c3cccnc3)cs2)o1	-101*
CC1CCN(C(=O)CSCc2ccc(Cl)cc2)CC1	-95*
SMILES	aSyn UTR act
COc1cccc(NC(=O)c2cnn(-c3ccccc3)c2C)c1	-91*
CSc1ccccc1NC(=O)Nc1ccc(Cl)cc1	-190*
COc1cccc(CNC(=O)CCS(=O)(=O)c2ccc3c(c2)NC(=O)CO3)c1	99
Cc1cccc(NC(=O)c2cc(-c3c(C)cc(C)cc3O)n[nH]2)c1	-123*
COCCn1c(C)cc(C(=O)COC(=O)c2cccc(O)c2)c1C	67
CCc1c(C)nc2cc(-c3cccc(Br)c3)[nH]n2c1=O	-199*
CCOC(=O)c1c(C)nn(-c2ccc(NC(=O)/C=C/C(=O)O)cc2)c1C	92
CCCCSc1nsc(NC(C)=O)n1	-135*
CCOC(=O)C1CCN(c2ccc(-c3cccs3)nn2)CC1	-212*
COc1ccc(-n2c(O)c(/C=N/Nc3nc(C)cc(C)n3)c3ccccc3c2=O)cc1OC	120
Nc1ccc(C(=O)N/N=C/c2ccccc2)cc1	-140*
O=C(O)c1ccc(N/N=C/C2=Cc3ccccc3OC2)cc1	-136*
CC(=O)Nc1ccc(C(=O)Nc2cc(C)on2)cc1	-85*
CCCC(C(=O)Nc1ccc2c(C)cc(=O)oc2c1)c1ccccc1 (stereo unspecified)	-66*
N/C(=N\OC(=O)Cc1ccccc1)c1ccccc1Cl	-143*
O=C(c1cc2cc([N+](=O)[O-])ccc2s1)N1CCCCC1	-71*
CCc1ccc2nc3nc(C)cc(C)c3c(N)c2c1	-391*
CCOc1ccc(NC(=O)c2oc3ccccc3c2NC(=O)CC)cc1	-123*
CC(/C=N/NC(=O)c1cc(-c2ccc(Cl)cc2)nc2ccccc12)=C\c1ccco1	85
O=C(CC(Nc1ccccc1)c1ccc(F)cc1)c1ccccc1 (stereo unspecified)	-75*
Cc1nc(NCCOc2ccccc2)sc1C(=O)Nc1ccccc1	-88*
COc1cc2c(cc1O)CC[C@@H]1[C@@H]2CC[C@]2(C)[C@@H](O)CC[C@@H]12	75
O=C(N/N=C/c1sc(N2CCOCC2)nc1-c1ccccc1)c1cccc(S(=O)(=O)N2CCOCC2)c1	87
O=C(Nc1ccc2c(c1)Cc1ccccc1-2)c1cccnc1	-122*
CC1CN(C(=O)Nc2ccc3c(c2)OCO3)CC(C)O1 (stereo unspecified)	-152*
SMILES	aSyn UTR act
COc1ccc(OC)c2c1sc(=NC(=O)C1COc3ccccc3O1)n2C (stereo unspecified)	-128*
CC(=O)Cn1cnc2sc(-c3ccccc3)cc2c1=O	-175*
COC(=O)c1cccc(CSc2nnc(C)s2)c1	-82*
CCOC(=O)c1ccc(N/C=C/C(=O)c2ccccc2)cc1	-188*
COc1ccc(OCc2cc(C(=O)NC3CCOC(C)(C)C3)no2)c2ccccc12 (stereo unspecified)	-183*
O=C(NNC(=O)c1ccc(F)cc1F)c1ccc2c(c1)OCO2	-90*
Cc1csc(Nc2nc(N)c(C(=O)Nc3ccccc3)o2)n1	-131*
COc1ccc(-n2cc(-c3ccc(Cl)cc3)[nH]c2=S)cc1	-91*
Cn1cccc1/C=N/NC(=O)c1ccccn1	-71*
Cc1ccc(C(=O)Nc2ccccc2C(N)=O)o1	-78*
Cc1oc(-c2ccc(-c3ccccc3)cc2)nc1CN(CCO)C(C)C	-182*
NC(N)=N/N=C/c1ccc(OCc2ccccc2)cc1	-70*
